Data taken from PubChem BioAssay AID1159580 (chemical genetic matrix, 2015).
Out of some 5,500 compounds screened, about 2,000 (36%) were called active. Not shown: some 18% with an inconclusive outcome. No stated cut-off is given here; in the data, active means normalized growth mostly below about 0.91 (no sharp cut-off); inconclusive means no clear call, values can overlap the other calls; inactive means mostly above about 0.92. The list shows a part of the results.

Assay: chemical genetic growth profiling, strain panel (AID 1159580);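 further: tested at 20 µM; growth read once vehicle control cultures reached saturation at 30 °C; 1 = growth at the plate median or of vehicle wells; lower values mean less growth of the strain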
Settings: S. cerevisiae deletion strains, growth OD

Measured: normalized growth

C[C@@H]1CC[C@@]2(NC1)O[C@H]1C[C@H]3C4CC=C5C[C@@H](O)CC[C@]5(C)C4CC[C@]3(C)C1[C@@H]2C (some centres undefined)
inactive: locus YJR066W, strain TOR1, active compounds read low 0.985 | locus YKL068W, active compounds read low 1.01 | locus YKL085W, strain MDH1 (second series), active compounds read low 0.942 | locus YKL085W, strain MDH1, active compounds read low 0.942 | locus YLR113W, strain HOG1, active compounds read low 1.04 | locus YNL183C, strain NPR1, active compounds read low 0.989 | locus YOL012C, strain htz1 0.198 | locus YOR231W, strain MKK1, active compounds read low 1.03 | locus YPL256C, strain CLN2, active compounds read low 1.07 | locus YPR141C, strain kar3, active compounds read low 1.06
active: locus YJL187C, strain SWE1 (second series), active compounds read low 0.103 | locus YJR075W, strain HOC1, active compounds read low 0.119 | locus YKL009W, strain mrt4, active compounds read low 0.807 | locus YKL160W, strain elf1, active compounds read low 0.12 | locus YKR001C, strain vps1, active compounds read low 0.0859 | locus YKR026C, strain gcn3, active compounds read low 0.0875 | locus YKR091W, strain srl3, active compounds read low 0.109 | locus YLL001W, strain dnm1, active compounds read low 0.074 | locus YLL026W, active compounds read low 0.0713 | locus YLL041C, strain sdh2, active compounds read low 0.075 | locus YLR027C, strain aat2, active compounds read low 0.0705 | locus YLR039C, strain RIC1, active compounds read low 0.33 | locus YLR058C, strain SHM2, active compounds read low 0.0802 | locus YLR102C, strain apc9, active compounds read low 0.088 | locus YLR221C, strain rsa3, active compounds read low 0.0678 | locus YLR258W, strain gsy2, active compounds read low 0.0842 | locus YLR262C, strain YPT6 (second series), active compounds read low 0.341 | locus YLR268W, strain sec22, active compounds read low 0.0987 | locus YLR320W, strain mms22, active compounds read low 0.091 | locus YLR342W, strain FKS1 (second series), active compounds read low 0.0987 | locus YLR342W, strain FKS1, active compounds read low 0.0952 | locus YLR357W, strain rsc2, active compounds read low 0.172 | locus YLR370C, strain arc18, active compounds read low 0.066 | locus YLR371W, strain rom2, active compounds read low 0.0867 | locus YLR384C, strain iki3, active compounds read low 0.702 | locus YLR418C, strain cdc73, active compounds read low 0.127 | locus YML016C, strain PPZ1, active compounds read low 0.0701 | locus YML032C, strain rad52, active compounds read low 0.112 | locus YML120C, strain ndi1, active compounds read low 0.0773 | locus YML124C, strain tub3, active compounds read low 0.0964 | locus YMR058W, strain fet3, active compounds read low 0.0836 | locus YMR078C, strain ctf18, active compounds read low 0.0876 | locus YMR125W, strain sto1, active compounds read low 0.089 | locus YMR129W, active compounds read low 0.0739 | locus YMR205C, strain PFK2, active compounds read low 0.15 | locus YMR223W, strain ubp8, active compounds read low 0.0986 | locus YMR231W, strain pep5, active compounds read low 0.319 | locus YMR307W, strain GAS1, active compounds read low 0.145 | locus YNL067W, strain RPL9B, active compounds read low 0.132 | locus YNL071W, strain lat1, active compounds read low 0.0643 | locus YNL209W, strain ssb2, active compounds read low 0.19 | locus YNL233W, strain BNI4, active compounds read low 0.0774 | locus YNL248C, strain rpa49, active compounds read low 0.079 | locus YNL250W, strain rad50, active compounds read low 0.889 | locus YNL271C, strain bni1, active compounds read low 0.848 | locus YNL298W, strain CLA4, active compounds read low 0.767 | locus YNL307C, strain MCK1, active compounds read low 0.0706 | locus YNL322C, strain KRE1 (second series), active compounds read low 0.0978 | locus YNR049C, strain mso1, active compounds read low 0.0668 | locus YNR052C, strain pop2, active compounds read low 0.282 | locus YOL147C, strain pex11, active compounds read low 0.0757 | locus YOR001W, strain rrp6, active compounds read low 0.083 | locus YOR061W, strain CKA2, active compounds read low 0.0862 | locus YOR069W, strain VPS5, active compounds read low 0.104 | locus YOR070C, strain gyp1, active compounds read low 0.151 | locus YOR080W, strain dia2, active compounds read low 0.277 | locus YOR083W, strain WHI5, active compounds read low 0.134 | locus YOR106W, strain vam3, active compounds read low 0.0987 | locus YOR136W, strain idh2, active compounds read low 0.108 | locus YOR144C, strain elg1, active compounds read low 0.0812 | locus YOR184W, strain ser1, active compounds read low 0.0846 | locus YOR265W, strain rbl2, active compounds read low 0.0812 | locus YOR270C, strain vph1, active compounds read low 0.0993 | locus YOR290C, strain snf2, active compounds read low 0.074 | locus YOR316C, strain cot1, active compounds read low 0.0883 | locus YPL051W, strain arl3, active compounds read low 0.436 | locus YPL055C, strain LGE1, active compounds read low 0.137 | locus YPL078C, strain atp4, active compounds read low 0.0699 | locus YPL106C, strain sse1, active compounds read low 0.154 | locus YPL240C, strain hsp82, active compounds read low 0.0838 | locus YPR119W, strain clb2, active compounds read low 0.0943 | locus YPR163C, strain tif3, active compounds read low 0.0947 | locus YPR167C, strain met16, active compounds read low 0.0878 | strain wtn01, active compounds read low 0.0815
